# Test results published in PubChem BioAssay (Tox21).
# Values without a mark were called inactive. Inconclusive results are not listed. Entries that show only a call come without a potency. Active and inactive are the calls of the source. Unless noted, the call rests on the fitted dose curve; in most records, active means well fitted curve in the direction sought with a large enough effect in the repeat runs; inconclusive means weak or mixed curves; inactive means no such curve, though single readings can be large; an effect the other way counts as inactive or inconclusive.
# How the values were obtained:
# [1] = qHTS assay for small molecule agonists of the p53 signaling pathway - cell viability (AID 651633; calls by dose curve;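 further: p53RE-bla HCT reporter cells with a stable beta-lactamase p53 reporter; series mostly up to about 83 µM; nearly all actives have a fitted effect of over 30% in size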)
# How it was run: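 p53RE-bla cells, seeded at 4,000 per well and rested 5 h at 37 C/5% CO2, received compounds in DMSO for 16 h at 37 C. CellTiter-Glo was then added, and luminescence was read after 30 min at room temperature to gauge cytotoxicity.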
# [2] = qHTS assay for small molecules that induce genotoxicity in human embryonic kidney cells expressing luciferase-tagged ATAD5 - cell viability (AID 651634; calls by dose curve; further: nearly all actives have a fitted effect of over 25% in size; further: potency means the concentration at half of the fitted maximal effect)
# How it was run: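 Quantitative high-throughput format. HEK293T cells expressing ATAD5 fused to luciferase were plated at 2,000 cells/well and treated 15.5 hr with compound versus DMSO. Viability was determined by fluorescent live-cell protease substrate, 30 min at 37C.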
# [3] = qHTS assay to test for compound auto fluorescence at 460 nm (blue) in HEK293 cells (AID 720678)
# How it was run: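 Triamterene serves as the blue fluorophore standard. Compound signal at 405/460 nm is read in HEK293 wells (2,000 cells, 10% dialyzed FBS) after overnight treatment at 37C.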
# [4] = qHTS assay to test for compound auto fluorescence at 590 nm (red) in HEK293 cells (AID 720679)
# How it was run: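 We plated HEK293 cells in 10% dialyzed FBS medium, let them adhere for 4-5 hr, then added 23 nL compound. Overnight at 37C and 5% CO2 preceded fluorescence measurement at 540/590nm.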
# [5] = qHTS assay to test for compound auto fluorescence at 460 nm (blue) in HEK293 cell free culture (AID 720681)
# How it was run: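 Test compounds were pinned into cell-free culture medium (DMEM with 10% FBS) and fluorescence was read directly at Ex/Em 405/460 nm. Signals were expressed as fluorescence equivalents of triamterene, with DMSO vehicle as control.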
# [6] = qHTS assay to test for compound auto fluorescence at 590 nm (red) in HEK293 cell free culture (AID 720683)
# How it was run: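 Tox21 10K library compounds were pinned into cell-free DMEM with 10% FBS and fluorescence was read at excitation 540 nm. Activity is expressed as Rose Bengal sodium equivalency.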
# [7] = qHTS assay to test for compound auto fluorescence at 460 nm (blue) in HepG2 cell free culture (AID 720685)
# How it was run: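 Cell-free plates of MEM plus 10% FBS received 23 nL compound or DMSO vehicle; blue-channel (405/460 nm) intensity scored against triamterene as reference fluorophore.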
# [8] = qHTS assay to test for compound auto fluorescence at 535 nm (green) in HepG2 cell free culture (AID 720686)
# [9] = qHTS assay to identify small molecule antagonists of the glucocorticoid receptor (GR) signaling pathway - cell viability counter screen (AID 720693); further: nearly all actives have a fitted effect of over 55% in size
# [10] = qHTS assay to identify small molecule antagonists of the androgen receptor (AR) signaling pathway - cell viability counter screen (AID 743033; further: nearly all actives have a fitted effect of over 45% in size)
# [11] = qHTS assay to identify small molecule antagonists of the androgen receptor (AR) signaling pathway using the MDA cell line - cell viability counter screen (AID 743041; further: nearly all actives have a fitted effect of over 45% in size)
# How it was run: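 In this qHTS counter assay, fluorescence intensity after CellTiter-Fluor addition indicated viability of MDA-kb2 AR-luc cells given compounds and R1881 for 16 h at 37C.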
# [12] = qHTS assay to identify small molecule antagonists of the thyroid receptor (TR) signaling pathway (AID 743065); further: nearly all actives have a fitted effect of over 55% in size; further: potency means the concentration at half of the fitted maximal effect
# How it was run: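 GH3.TRE-Luc rat pituitary cells carrying two TR response elements driving luciferase were plated for 4 h, given compound plus 1 nM T3 (final), and incubated 23.5 h at 37 C. ONE-Glo luminescence measured reporter inhibition; CellTiter-Fluor fluorescence tracked cytotoxicity.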
# [13] = test system: thyroid hormone receptor (rat, GH3 cells); test: qHTS assay to identify small molecule agonists of the thyroid receptor (TR) signaling pathway (AID 743066; calls by dose curve)
# [14] = qHTS assay to identify small molecule antagonists of the estrogen receptor alpha (ER-alpha) signaling pathway - cell viability counter screen (AID 743074; calls by dose curve;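 further: HEK293 cells carrying ER-alpha-UAS-bla reporter stimulated with 17beta-estradiol; nearly all actives have a fitted effect of over 45% in size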)
# [15] = qHTS assay to identify small molecule antagonists of the estrogen receptor alpha (ER-alpha) signaling pathway using the BG1 cell line - cell viability counter screen (AID 743081);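 further: compound given together with 17beta-estradiol as the ER stimulus; series mostly up to about 70 µM; nearly all actives have a fitted effect of over 45% in size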
# Aromatase (Homo sapiens) = Aromatase (Homo sapiens) (UniProt P11511); test: qHTS assay to identify aromatase inhibitors (AID 743083); further: nearly all actives have a fitted effect of over 55% in size; further: potency means the concentration at half of the fitted maximal effect
# [16] = qHTS assay to identify aromatase inhibitors - cell viability counter screen (AID 743084);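 further: cells stimulated with testosterone during compound exposure; nearly all actives have a fitted effect of over 55% in size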; further: potency means the concentration at half of the fitted maximal effect
# [17] = qHTS assay to identify small molecule that activate the aryl hydrocarbon receptor (AhR) signaling pathway - cell viability counter screen (AID 743086); further: nearly all actives have a fitted effect of over 45% in size; further: potency means the concentration at half of the fitted maximal effect
# How it was run: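 HepG2-AhR-luc (HG2L7.5c1) cells, 4000/well, were preincubated 5 h at 37C, exposed to compound in qHTS format for 24 hr at 37C, then given CellTiter-Fluor for 30 min; viability was read as fluorescence in the reporter wells.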
# [18] = qHTS assay to identify small molecule phospholipidosis (PLD) inducers (AID 1259344; active means well fitted curve in the direction sought with a large enough effect; an effect the other way counts as inactive or inconclusive)
# How it was run: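 After 4 h attachment on collagen I, HepG2 cells were dosed with compound alongside LipidTOX Red, kept 24 h at 37 C, fixed, and imaged for lamellar phospholipid pits.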
# [19] = target: Nuclear receptor subfamily 1 group I member 2 (Rattus norvegicus) (UniProt Q9R1A7); test: Rat pregnane X receptor (rPXR) activation by small molecules, qHTS assay (AID 1346983); conditions: rPXR luciferase reporter cells, One-Glo luminescence, 24 h; max activation: active compounds read high; further: nearly all actives have a fitted effect of over 20% in size
# How it was run: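 Cell-based rPXR luciferase reporter assay, 2,000 cells per well, rested 5hr at 37 C before compound addition in DMSO, then 24 hr at 37 C. One-Glo reagent was added and luminescence read after 30 min at room temperature.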
# Aromatase (Homo sapiens), sequence (P11511 whole entry, looked up): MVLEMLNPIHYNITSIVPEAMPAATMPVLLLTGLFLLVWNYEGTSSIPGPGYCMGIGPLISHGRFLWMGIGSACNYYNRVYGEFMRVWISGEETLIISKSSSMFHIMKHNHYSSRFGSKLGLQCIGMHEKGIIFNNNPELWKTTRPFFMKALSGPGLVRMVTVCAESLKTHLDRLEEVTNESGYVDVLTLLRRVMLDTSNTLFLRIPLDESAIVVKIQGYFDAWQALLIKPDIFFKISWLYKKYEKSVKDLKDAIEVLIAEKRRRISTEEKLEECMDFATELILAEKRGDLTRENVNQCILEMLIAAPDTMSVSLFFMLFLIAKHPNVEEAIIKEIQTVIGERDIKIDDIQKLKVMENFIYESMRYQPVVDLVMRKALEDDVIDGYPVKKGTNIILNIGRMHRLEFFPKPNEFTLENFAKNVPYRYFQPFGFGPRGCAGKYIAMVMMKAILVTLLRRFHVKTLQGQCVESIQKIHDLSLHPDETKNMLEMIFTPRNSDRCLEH
# Nuclear receptor subfamily 1 group I member 2 (Rattus norvegicus), sequence (Q9R1A7 whole entry, looked up): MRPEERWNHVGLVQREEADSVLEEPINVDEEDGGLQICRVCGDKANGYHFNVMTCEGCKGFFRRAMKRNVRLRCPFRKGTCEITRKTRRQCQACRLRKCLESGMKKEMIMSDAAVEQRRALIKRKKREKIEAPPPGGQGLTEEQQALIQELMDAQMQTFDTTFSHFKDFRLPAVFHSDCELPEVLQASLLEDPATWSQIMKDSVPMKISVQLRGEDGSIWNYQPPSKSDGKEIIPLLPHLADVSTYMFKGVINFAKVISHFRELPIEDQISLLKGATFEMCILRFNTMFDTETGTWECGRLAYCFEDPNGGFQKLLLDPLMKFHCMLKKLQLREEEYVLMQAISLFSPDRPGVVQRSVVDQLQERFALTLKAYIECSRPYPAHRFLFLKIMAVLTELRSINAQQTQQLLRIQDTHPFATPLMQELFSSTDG
SMILES,Potency [1],Potency [2],Potency [3],outcome [4],Potency [5],outcome [6],Potency [7],Potency [8],Potency [9],Potency [10],Potency [11],Potency [12],Potency [13],Potency [14],Potency [15],Potency (Aromatase (Homo sapiens)),Potency [16],Potency [17],Potency [18],max activation [19] [%]
CC(=O)OO,inactive,inactive,inactive,inactive,inactive,inactive,inactive,inactive,inactive,inactive,inactive,inactive,inactive,inactive,inactive,inactive,inactive,inactive,inactive,-0.773
COc1ccc2c(c1)C13CCCC[C@@H]1C(C2)N(C)CC3 (stereo partly specified),inactive,inactive,inactive,inactive,inactive,inactive,inactive,inactive,inactive,inactive,inactive,,inactive,inactive,inactive,inactive,inactive,inactive,inactive,-0.312
O=C1C=C2C=C[C@@H]3C[C@@]2(O1)[C@H]1CCCCN31,inactive,18.8 µM (active),inactive,inactive,inactive,inactive,inactive,inactive,inactive,inactive,,6.68 µM (active),inactive,inactive,,13.3 µM (active),23.7 µM (active),15 µM (active),inactive,-20.5
CN1CCCC(=C(c2cccs2)c2cccs2)C1,inactive,inactive,inactive,inactive,inactive,inactive,inactive,inactive,inactive,inactive,inactive,inactive,inactive,inactive,inactive,inactive,inactive,inactive,inactive,-1
CCN(CC)C(=O)N[C@H]1C[C@@H]2c3cccc4[nH]cc(c34)C[C@H]2N(C)C1,inactive,inactive,inactive,inactive,inactive,inactive,inactive,inactive,inactive,inactive,inactive,,inactive,inactive,inactive,inactive,inactive,inactive,inactive,-1.74
Cc1nnc2n1-c1ccc(Cl)cc1C(c1ccccc1)=NC2,inactive,inactive,inactive,inactive,inactive,inactive,inactive,inactive,inactive,inactive,inactive,26.6 µM (active),inactive,inactive,inactive,inactive,inactive,inactive,inactive,-0.769
CCN1C[C@]2(COC)[C@H](O)C[C@H](OC)[C@@]34[C@@H]5C[C@@]6(O)[C@H](OC(=O)c7ccccc7)[C@@H]5[C@@](OC(C)=O)([C@@H]([C@H](OC)[C@H]23)[C@@H]14)[C@@H](O)[C@@H]6OC,inactive,inactive,inactive,inactive,inactive,inactive,inactive,inactive,inactive,inactive,inactive,inactive,inactive,inactive,inactive,inactive,inactive,inactive,inactive,-1.75
Oc1ccc2c3c1O[C@H]1[C@@H](O)CC[C@@]4(O)[C@@H](C2)N(CC2CCC2)CC[C@]314,inactive,inactive,inactive,inactive,inactive,inactive,inactive,inactive,inactive,inactive,inactive,inactive,inactive,inactive,inactive,inactive,inactive,inactive,inactive,-0.605
